Laboratory results as given in PubChem BioAssay (Tox21).
Records with an inconclusive call do not appear. The source made the active and inactive calls. The call rests on the fitted dose curve; in most records, active means well fitted curve in the direction sought with a large enough effect in the repeat runs; inconclusive means weak or mixed curves; inactive means no such curve, though single readings can be large; an effect the other way counts as inactive or inconclusive.

System: not listed separately
Assay: qHTS assay to identify small molecule antagonists of the estrogen related receptor (ERR) signaling pathway from Tox21 library - cell viability counter screen (AID 1224834); further: nearly all actives have a fitted effect of over 30% in size
Details: ERR reporter cells viability, CellTiter-Fluor, 17.5 h; series mostly up to 92.4 µM; viability change, negative = cytotoxic: at the top concentration
Summary of the method: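 Cytotoxicity of test substances is gauged in the same ERR cells used for the antagonist screen, after 17.5 h of compound treatment at 37 C, by CellTiter-Fluor fluorescence measured after 30 min.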
On the % scale 0 is the no-effect control and ±100 the full control effect; potency means the concentration at half of the fitted maximal effect.

Row | SMILES | viability change, negative = cytotoxic | Potency
1 | O=c1[nH]c2ccc(Cl)cc2o1 | -0.791% (inactive) | 
2 | CCc1ccccc1 | -0.575% (inactive) | 
3 | CCC(C)COC(C)=O (stereo not given) | 3.61% (inactive) | 
4 | C=C(C)[C@@H]1CCC2=CCC[C@@H](C)[C@]2(C)C1 | 0.35% (inactive) | 
5 | O=C(Cn1ccnc1[N+](=O)[O-])NCCO | 0.0848% [at 42.5 µM] (inactive) | 
6 | C[C@@H]1CN(CCCn2c3ccccc3c3ccccc32)C[C@H](C)N1 |  | 29.8 µM (active)
7 | C[C@]1(Cn2ccnn2)[C@H](C(=O)O)N2C(=O)C[C@H]2S1(=O)=O | -1.89% [at 42.5 µM] (inactive) | 
8 | O=C(/C=C/c1ccccc1)OCCc1ccccc1 | 3.42% (inactive) | 
9 | CCCCN1CCCC1C(=O)Nc1c(C)cc(C)cc1C (stereo not given) | 0.801% [at 42.5 µM] (inactive) | 
10 | Cc1ccc(C(C)(C)O)cc1 | 2.85% (inactive) | 
11 | CCCCN(CCCC)C(C(N)=O)c1ccc(OC)cc1 (stereo not given) | -4.3% [at 42.5 µM] (inactive) | 
12 | CCCCN(CCN(CCCC)C(=O)N1CCOCC1)C(=O)N1CCOCC1 | -3.71% [at 42.5 µM] (inactive) | 
13 | CC1CC(OC(=O)C(O)c2ccccc2)CC(C)(C)N1C (stereo not given) | -5.52% [at 42.5 µM] (inactive) | 
14 | OCCN1CCN(CCCN2c3ccccc3Sc3ccc(Cl)cc32)CC1 |  | 26.6 µM (active)
15 | CCCCCC[C@@H](O)C/C=C\CCCCCCCC(=O)OCC(O)CO (stereo not given in full) | 0.024% (inactive) | 

Target: Luciferin 4-monooxygenase (Photinus pyralis) (UniProt P08659)
Assay: qHTS assay to identify small molecule inhibitors of firefly luciferase (AID 1224835); further: nearly all actives have a fitted effect of over 25% in size
Details: purified P. pyralis luciferase, luminescence inhibition; series mostly up to 52.9 µM; activity change, negative = inhibition: at the top concentration
Summary of the method: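 Quantitative HTS format; KM concentrations of both substrates. Purified P. pyralis FLuc activity quantified from luminescence images.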

Sequence of Luciferin 4-monooxygenase (Photinus pyralis) (P08659 whole entry, looked up): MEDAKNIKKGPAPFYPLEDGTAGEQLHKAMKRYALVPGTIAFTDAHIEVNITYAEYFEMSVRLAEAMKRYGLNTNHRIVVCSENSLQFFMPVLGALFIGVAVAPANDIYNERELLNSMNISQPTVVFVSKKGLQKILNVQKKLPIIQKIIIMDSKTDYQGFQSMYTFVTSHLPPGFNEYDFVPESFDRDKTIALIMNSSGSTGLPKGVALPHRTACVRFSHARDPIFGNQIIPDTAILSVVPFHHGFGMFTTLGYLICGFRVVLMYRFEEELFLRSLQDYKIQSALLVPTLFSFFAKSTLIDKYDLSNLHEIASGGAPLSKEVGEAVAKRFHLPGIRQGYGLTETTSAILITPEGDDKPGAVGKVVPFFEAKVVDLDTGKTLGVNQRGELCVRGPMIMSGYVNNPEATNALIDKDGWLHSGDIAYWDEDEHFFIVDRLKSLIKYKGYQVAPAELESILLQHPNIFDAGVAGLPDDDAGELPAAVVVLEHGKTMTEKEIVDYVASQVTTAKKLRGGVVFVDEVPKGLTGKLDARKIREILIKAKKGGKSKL

Row | SMILES | Potency | activity change, negative = inhibition
16 | Oc1cccc(Nc2ccccc2)c1 | 37.1 µM (active) | 
17 | Cc1cc2c(OCC(CNC(C)(C)C)OC(=O)c3ccccc3)cccc2[nH]1 (stereo not given) |  | 3.64% (inactive)
18 | CCC1(CO)COCOC1 |  | 2.79% [at 115 µM] (inactive)
19 | CC(C)(C)C(=O)C(=O)O |  | 0.624% [at 115 µM] (inactive)
20 | CCCCOc1ccc(OCCCN2CCOCC2)cc1 |  | -9.31% (inactive)
21 | O=[N+]([O-])c1cc(C2CCCCC2)c(O)c([N+](=O)[O-])c1 | 39.8 µM (active) | 
22 | CN1CCCC(n2nc(Cc3ccc(Cl)cc3)c3ccccc3c2=O)CC1 (stereo not given) |  | 0.549% (inactive)
23 | C(=C\c1ccccc1)/c1ccccc1 | 7.9 µM (active) | 
24 | Clc1cc(Cl)nc(Cl)n1 |  | -5.05% [at 115 µM] (inactive)
25 | O=C1NCCN1CCO |  | -1.97% [at 115 µM] (inactive)
26 | CCCCCCCCOc1ccc(C(=O)O)cc1 | 31.4 µM (active) | 
27 | Oc1c(I)cc(I)c2cccnc12 |  | 2.31% (inactive)
28 | CCOC(=O)c1ccc(I)cc1 | 50.7 µM (active) | 
29 | Cc1cc(O)ccc1O |  | -0.0529% [at 115 µM] (inactive)
30 | c1csc(SSc2cccs2)c1 | 22.4 µM (active) | 
31 | O=C1c2ccccc2C(=O)c2c(O)c(O)cc(O)c21 | 44.8 µM (active) | 
32 | CCOC(=O)/C=C/C(=O)OCC |  | -0.499% [at 115 µM] (inactive)
33 | CCCCCCCC/C=C\CCCCCCCCO |  | 2.37% [at 115 µM] (inactive)
34 | O=C1Cc2cc(Cl)ccc2N1 |  | -0.0481% (inactive)
35 | CC(C)COCC(CN(Cc1ccccc1)c1ccccc1)N1CCCC1 (stereo not given) |  | 2.11% (inactive)

Row | SMILES | Potency | activity change, negative = inhibition
36 | C=CC(=O)[O-].C=CC(=O)[O-].[Zn+2] | 2.19 µM (active) | 
37 | Nc1nnc(-c2ccc([N+](=O)[O-])o2)o1 |  | 1.17% [at 115 µM] (inactive)
38 | C=C1CCC2CC1C2(C)C (stereo not given) |  | 1.5% [at 115 µM] (inactive)
39 | O=C(O)c1cccc(-c2noc(-c3ccccc3F)n2)c1 | 0.0087 µM (active) | 
40 | CC(=O)OCCN(CCOC(C)=O)c1ccc(N=Nc2ccc([N+](=O)[O-])cc2C#N)cc1 | 35.6 µM (active) | 
41 | O=c1[nH]c2ccc(Cl)cc2o1 |  | -2.44% [at 115 µM] (inactive)
42 | CCc1ccccc1 |  | 1.46% [at 115 µM] (inactive)
43 | CCC(C)COC(C)=O (stereo not given) |  | 0.512% [at 115 µM] (inactive)
44 | C=C(C)[C@@H]1CCC2=CCC[C@@H](C)[C@]2(C)C1 |  | 0.643% [at 115 µM] (inactive)
45 | O=C(Cn1ccnc1[N+](=O)[O-])NCCO |  | 1.45% (inactive)
46 | C[C@@H]1CN(CCCn2c3ccccc3c3ccccc32)C[C@H](C)N1 |  | 3.4% (inactive)
47 | C[C@]1(Cn2ccnn2)[C@H](C(=O)O)N2C(=O)C[C@H]2S1(=O)=O |  | 6.38% (inactive)
48 | O=C(/C=C/c1ccccc1)OCCc1ccccc1 | 4.48 µM (active) | 
49 | CCCCN1CCCC1C(=O)Nc1c(C)cc(C)cc1C (stereo not given) |  | -5.05% (inactive)
50 | Cc1ccc(C(C)(C)O)cc1 |  | 5.36% [at 115 µM] (inactive)
51 | CCCCN(CCCC)C(C(N)=O)c1ccc(OC)cc1 (stereo not given) |  | 0.349% (inactive)
52 | CCCCN(CCN(CCCC)C(=O)N1CCOCC1)C(=O)N1CCOCC1 |  | -1.11% (inactive)
53 | CC1CC(OC(=O)C(O)c2ccccc2)CC(C)(C)N1C (stereo not given) |  | 11.8% (inactive)
54 | OCCN1CCN(CCCN2c3ccccc3Sc3ccc(Cl)cc32)CC1 |  | 2.81% (inactive)
55 | CCCCCC[C@@H](O)C/C=C\CCCCCCCC(=O)OCC(O)CO (stereo not given in full) |  | 1.82% [at 115 µM] (inactive)

System: not listed separately
Assay: qHTS assay to identify small molecule agonists of the constitutive androstane receptor (CAR) signaling pathway - cell viability counter screen (AID 1224836); further: nearly all actives have a fitted effect of over 45% in size
Details: HepG2-CYP2B6-hCAR viability, CellTiter-Fluor, 23 h, PK11195 added to every well; series mostly up to 92.4 µM; viability change, negative = cytotoxic: at the top concentration
Summary of the method: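 Multiplexed viability check: HepG2-CYP2B6-hCAR cells, 15-point compound dosing, 0.75 uM PK11195 final, 23 h at 37 C, CellTiter-Fluor fluorescence.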

Row | SMILES | viability change, negative = cytotoxic | Potency
56 | Oc1cccc(Nc2ccccc2)c1 | -18.4% (inactive) | 
57 | Cc1cc2c(OCC(CNC(C)(C)C)OC(=O)c3ccccc3)cccc2[nH]1 (stereo not given) | -0.519% [at 42.5 µM] (inactive) | 
58 | CCC1(CO)COCOC1 | 8.85% (inactive) | 
59 | CC(C)(C)C(=O)C(=O)O | 5.28% (inactive) | 
60 | CCCCOc1ccc(OCCCN2CCOCC2)cc1 | -2.27% [at 42.5 µM] (inactive) | 
61 | O=[N+]([O-])c1cc(C2CCCCC2)c(O)c([N+](=O)[O-])c1 |  | 12.2 µM (active)
62 | CN1CCCC(n2nc(Cc3ccc(Cl)cc3)c3ccccc3c2=O)CC1 (stereo not given) |  | 23.7 µM (active)
63 | C(=C\c1ccccc1)/c1ccccc1 | 2.41% (inactive) | 
64 | Clc1cc(Cl)nc(Cl)n1 | 0.192% (inactive) | 
65 | O=C1NCCN1CCO | -3.13% (inactive) | 
66 | CCCCCCCCOc1ccc(C(=O)O)cc1 | -0.493% (inactive) | 
67 | Oc1c(I)cc(I)c2cccnc12 | 1.68% [at 42.5 µM] (inactive) | 
68 | CCOC(=O)c1ccc(I)cc1 | 3.27% (inactive) | 
69 | Cc1cc(O)ccc1O | -6.76% (inactive) | 
70 | c1csc(SSc2cccs2)c1 |  | 54.5 µM (active)
71 | O=C1c2ccccc2C(=O)c2c(O)c(O)cc(O)c21 | -18.6% (inactive) | 
72 | CCOC(=O)/C=C/C(=O)OCC | -1.44% (inactive) | 
73 | CCCCCCCC/C=C\CCCCCCCCO | -0.145% (inactive) | 
74 | O=C1Cc2cc(Cl)ccc2N1 | 3.55% [at 42.5 µM] (inactive) | 
75 | CC(C)COCC(CN(Cc1ccccc1)c1ccccc1)N1CCCC1 (stereo not given) |  | 29.8 µM (active)

Row | SMILES | viability change, negative = cytotoxic | Potency
76 | C=CC(=O)[O-].C=CC(=O)[O-].[Zn+2] | -1.16% (inactive) | 
77 | Nc1nnc(-c2ccc([N+](=O)[O-])o2)o1 |  | 30.6 µM (active)
78 | C=C1CCC2CC1C2(C)C (stereo not given) | 1.73% (inactive) | 
79 | O=C(O)c1cccc(-c2noc(-c3ccccc3F)n2)c1 | 0.735% [at 42.5 µM] (inactive) | 
80 | CC(=O)OCCN(CCOC(C)=O)c1ccc(N=Nc2ccc([N+](=O)[O-])cc2C#N)cc1 | -16.6% (inactive) | 
81 | O=c1[nH]c2ccc(Cl)cc2o1 | -6.83% (inactive) | 
82 | CCc1ccccc1 | 4.07% (inactive) | 
83 | CCC(C)COC(C)=O (stereo not given) | 1.42% (inactive) | 
84 | C=C(C)[C@@H]1CCC2=CCC[C@@H](C)[C@]2(C)C1 | -0.635% (inactive) | 
85 | O=C(Cn1ccnc1[N+](=O)[O-])NCCO | 1.4% [at 42.5 µM] (inactive) | 
86 | C[C@@H]1CN(CCCn2c3ccccc3c3ccccc32)C[C@H](C)N1 |  | 29.8 µM (active)
87 | C[C@]1(Cn2ccnn2)[C@H](C(=O)O)N2C(=O)C[C@H]2S1(=O)=O | 0.0356% [at 42.5 µM] (inactive) | 
88 | O=C(/C=C/c1ccccc1)OCCc1ccccc1 | 0.0932% (inactive) | 
89 | CCCCN1CCCC1C(=O)Nc1c(C)cc(C)cc1C (stereo not given) | -9.05% [at 42.5 µM] (inactive) | 
90 | Cc1ccc(C(C)(C)O)cc1 | 8.21% (inactive) | 
91 | CCCCN(CCCC)C(C(N)=O)c1ccc(OC)cc1 (stereo not given) | -2.51% [at 42.5 µM] (inactive) | 
92 | CCCCN(CCN(CCCC)C(=O)N1CCOCC1)C(=O)N1CCOCC1 | 1.12% [at 42.5 µM] (inactive) | 
93 | CC1CC(OC(=O)C(O)c2ccccc2)CC(C)(C)N1C (stereo not given) | 0.633% [at 42.5 µM] (inactive) | 
94 | OCCN1CCN(CCCN2c3ccccc3Sc3ccc(Cl)cc32)CC1 |  | 29.8 µM (active)
95 | CCCCCC[C@@H](O)C/C=C\CCCCCCCC(=O)OCC(O)CO (stereo not given in full) | 0.63% (inactive) | 
